Laboratory results taken from article PMC7862700, “An all-to-all approach to the identification of sequence-specific readers for epigenetic DNA modifications on cytosine”.

Assays:
Test in all cases: DAPPL (digital affinity profiling via proximity ligation, sequencing); 10 mM Tris-HCl pH 7.5, 50 mM NaCl, 1 mM DTT, 4% glycerol, room temperature, 30 min; GST-TFs on glutathione beads, 16-mer random dsDNA library, 0.1% formaldehyde crosslink after washing; high values mean tight binding
FLI1 = biological target: T1, FLI1 (Homo sapiens, UniProt Q01543 1-452); conditions: protein: recombinant; tags: N-terminal GST; dsDNA, one strand shown
T1 sequence: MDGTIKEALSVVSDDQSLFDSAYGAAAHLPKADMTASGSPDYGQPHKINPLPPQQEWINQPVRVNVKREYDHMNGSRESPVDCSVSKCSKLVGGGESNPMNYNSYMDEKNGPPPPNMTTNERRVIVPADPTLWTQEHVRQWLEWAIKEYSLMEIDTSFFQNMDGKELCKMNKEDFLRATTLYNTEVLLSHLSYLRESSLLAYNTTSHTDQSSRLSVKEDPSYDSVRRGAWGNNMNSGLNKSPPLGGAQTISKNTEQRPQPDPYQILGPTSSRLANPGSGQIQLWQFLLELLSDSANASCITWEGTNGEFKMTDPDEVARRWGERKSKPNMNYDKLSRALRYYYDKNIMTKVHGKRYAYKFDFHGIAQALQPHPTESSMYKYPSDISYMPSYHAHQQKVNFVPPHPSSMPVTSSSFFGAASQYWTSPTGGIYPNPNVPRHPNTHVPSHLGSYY
Summary of the method: (§1)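 Pools of DNA-barcoded human transcription factors, expressed in yeast as GST fusions on glutathione beads and combined with a tag-only sample, were incubated with 200 nmole of a 16-mer random double-stranded DNA library. Incubation took 30 min at room temperature in Tris/NaCl/DTT/glycerol buffer and was followed by washing, 0.1% formaldehyde crosslinking, proximity ligation (BsaI/T4 ligase, 1 h, 37 °C), PCR amplification and sequencing on an Illumina NextSeq500. Binding signal is the ratio of a hexamer's read frequency for a factor to its frequency for the tag-only sample.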

ELK1 = biological target: T2, ELK1 (Homo sapiens, UniProt P19419 1-428); conditions: protein: recombinant; tags: N-terminal GST; dsDNA, one strand shown
T2 sequence: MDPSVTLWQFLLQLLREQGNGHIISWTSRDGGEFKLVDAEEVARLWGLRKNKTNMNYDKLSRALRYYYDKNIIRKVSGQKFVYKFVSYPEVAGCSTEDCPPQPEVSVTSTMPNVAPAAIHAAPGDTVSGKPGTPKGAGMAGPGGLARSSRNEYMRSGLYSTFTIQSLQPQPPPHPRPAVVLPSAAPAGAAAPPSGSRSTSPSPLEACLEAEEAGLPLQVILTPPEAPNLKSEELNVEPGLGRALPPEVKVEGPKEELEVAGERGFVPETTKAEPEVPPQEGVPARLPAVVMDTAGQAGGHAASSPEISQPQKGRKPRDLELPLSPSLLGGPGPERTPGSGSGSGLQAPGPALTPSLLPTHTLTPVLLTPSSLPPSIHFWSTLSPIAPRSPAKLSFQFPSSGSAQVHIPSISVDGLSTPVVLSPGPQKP
Summary of the method: as §1

GABPA = biological target: T3, GABPA (Homo sapiens, UniProt Q06546 1-454); conditions: protein: recombinant; tags: N-terminal GST; dsDNA, one strand shown
T3 sequence: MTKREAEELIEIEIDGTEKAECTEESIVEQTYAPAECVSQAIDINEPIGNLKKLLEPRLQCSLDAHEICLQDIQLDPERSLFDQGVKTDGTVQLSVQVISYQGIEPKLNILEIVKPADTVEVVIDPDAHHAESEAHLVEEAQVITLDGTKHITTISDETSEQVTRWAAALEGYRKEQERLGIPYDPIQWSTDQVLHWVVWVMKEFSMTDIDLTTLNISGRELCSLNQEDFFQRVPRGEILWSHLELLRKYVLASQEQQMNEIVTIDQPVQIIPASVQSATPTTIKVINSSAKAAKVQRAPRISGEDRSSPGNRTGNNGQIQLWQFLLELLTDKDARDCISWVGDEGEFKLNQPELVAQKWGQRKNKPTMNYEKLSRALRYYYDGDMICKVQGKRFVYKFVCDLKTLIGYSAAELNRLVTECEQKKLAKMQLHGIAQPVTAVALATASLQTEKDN
Summary of the method: as §1

ERG = biological target: T4, ERG (Homo sapiens, UniProt P11308 1-479); conditions: protein: recombinant; tags: N-terminal GST; dsDNA, one strand shown
T4 sequence: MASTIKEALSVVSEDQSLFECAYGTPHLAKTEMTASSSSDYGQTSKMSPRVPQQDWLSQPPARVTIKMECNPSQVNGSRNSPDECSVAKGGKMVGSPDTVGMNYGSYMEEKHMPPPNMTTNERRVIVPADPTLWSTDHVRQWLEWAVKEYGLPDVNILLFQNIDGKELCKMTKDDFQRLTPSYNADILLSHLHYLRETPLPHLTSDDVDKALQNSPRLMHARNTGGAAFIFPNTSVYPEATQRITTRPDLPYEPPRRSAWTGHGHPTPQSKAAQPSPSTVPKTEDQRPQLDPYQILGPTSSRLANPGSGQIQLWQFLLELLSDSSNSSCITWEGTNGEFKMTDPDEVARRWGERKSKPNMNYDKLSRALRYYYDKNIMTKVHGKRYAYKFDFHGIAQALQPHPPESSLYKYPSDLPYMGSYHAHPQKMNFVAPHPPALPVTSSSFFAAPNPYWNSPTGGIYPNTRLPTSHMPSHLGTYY
Summary of the method: as §1

ELF1 = ELF1 (Homo sapiens, UniProt P32519 1-619); conditions: protein: recombinant; tags: N-terminal GST; dsDNA, one strand shown
Summary of the method: as §1

EHF = biological target: T5, EHF (Homo sapiens, UniProt Q9NZC4 1-300); conditions: protein: recombinant; tags: N-terminal GST; dsDNA, one strand shown
T5 sequence: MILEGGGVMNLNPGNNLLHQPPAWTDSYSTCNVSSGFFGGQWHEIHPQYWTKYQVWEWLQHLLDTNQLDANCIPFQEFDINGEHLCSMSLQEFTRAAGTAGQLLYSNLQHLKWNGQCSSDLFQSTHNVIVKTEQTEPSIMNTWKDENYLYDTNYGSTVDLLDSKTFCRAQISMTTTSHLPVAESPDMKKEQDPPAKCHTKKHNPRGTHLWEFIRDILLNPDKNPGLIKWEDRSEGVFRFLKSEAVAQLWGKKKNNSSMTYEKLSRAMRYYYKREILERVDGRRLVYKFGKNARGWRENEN
Summary of the method: as §1

SPI1 = SPI1 (Homo sapiens, UniProt P17947 1-270); conditions: protein: recombinant; tags: N-terminal GST; dsDNA, one strand shown
Summary of the method: as §1

SPIB = SPIB (Homo sapiens, UniProt Q01892 1-262); conditions: protein: recombinant; tags: N-terminal GST; dsDNA, one strand shown
Summary of the method: as §1

FEV = biological target: T6, FEV (Homo sapiens, UniProt Q99581 1-238); conditions: protein: recombinant; tags: N-terminal GST; dsDNA, one strand shown
T6 sequence: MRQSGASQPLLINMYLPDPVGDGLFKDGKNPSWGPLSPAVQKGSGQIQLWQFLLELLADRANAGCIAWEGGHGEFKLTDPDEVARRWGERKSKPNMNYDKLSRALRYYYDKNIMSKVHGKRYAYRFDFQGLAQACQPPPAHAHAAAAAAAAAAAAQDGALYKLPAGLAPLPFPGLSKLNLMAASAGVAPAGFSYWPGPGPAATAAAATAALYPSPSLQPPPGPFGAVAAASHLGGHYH
Summary of the method: as §1

ETV5 = ETV5 (Homo sapiens, UniProt P41161 1-510); conditions: protein: recombinant; tags: N-terminal GST; dsDNA, one strand shown
Summary of the method: as §1

HSF1 = HSF1 (Homo sapiens, UniProt Q00613 1-529); conditions: protein: recombinant; tags: N-terminal GST; chain copies: 3; dsDNA, one strand shown
Summary of the method: as §1

SPIC = biological target: T7, SPIC (Homo sapiens, UniProt Q8N5J4 1-248); conditions: protein: recombinant; tags: N-terminal GST; dsDNA, one strand shown
T7 sequence: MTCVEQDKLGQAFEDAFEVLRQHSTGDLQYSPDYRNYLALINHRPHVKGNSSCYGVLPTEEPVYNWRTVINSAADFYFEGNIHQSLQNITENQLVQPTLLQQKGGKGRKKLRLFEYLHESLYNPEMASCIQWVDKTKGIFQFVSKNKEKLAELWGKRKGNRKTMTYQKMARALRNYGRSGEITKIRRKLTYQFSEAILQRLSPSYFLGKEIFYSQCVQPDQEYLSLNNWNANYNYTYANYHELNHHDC
Summary of the method: as §1

ELF4 = ELF4 (Homo sapiens, UniProt Q99607 1-663); conditions: protein: recombinant; tags: N-terminal GST; dsDNA, one strand shown
Summary of the method: as §1

ELK4 = biological target: T8, ELK4 (Homo sapiens, UniProt P28324-2 1-405); conditions: protein: recombinant; tags: N-terminal GST; dsDNA, one strand shown
T8 sequence: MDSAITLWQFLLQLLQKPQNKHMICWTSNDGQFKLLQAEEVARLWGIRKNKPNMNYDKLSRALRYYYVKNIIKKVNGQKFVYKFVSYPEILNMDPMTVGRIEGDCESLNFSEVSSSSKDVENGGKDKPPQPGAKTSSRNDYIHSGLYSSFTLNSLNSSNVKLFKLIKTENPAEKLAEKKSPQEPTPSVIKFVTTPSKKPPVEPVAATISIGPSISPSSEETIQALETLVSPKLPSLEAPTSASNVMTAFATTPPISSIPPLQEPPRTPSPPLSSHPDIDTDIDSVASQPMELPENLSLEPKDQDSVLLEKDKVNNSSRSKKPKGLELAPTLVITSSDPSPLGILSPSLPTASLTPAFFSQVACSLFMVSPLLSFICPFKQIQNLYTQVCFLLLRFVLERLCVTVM
Summary of the method: as §1

ETV2 = biological target: T9, ETV2 (Homo sapiens, UniProt O00321 1-342); conditions: protein: recombinant; tags: N-terminal GST; dsDNA, one strand shown
T9 sequence: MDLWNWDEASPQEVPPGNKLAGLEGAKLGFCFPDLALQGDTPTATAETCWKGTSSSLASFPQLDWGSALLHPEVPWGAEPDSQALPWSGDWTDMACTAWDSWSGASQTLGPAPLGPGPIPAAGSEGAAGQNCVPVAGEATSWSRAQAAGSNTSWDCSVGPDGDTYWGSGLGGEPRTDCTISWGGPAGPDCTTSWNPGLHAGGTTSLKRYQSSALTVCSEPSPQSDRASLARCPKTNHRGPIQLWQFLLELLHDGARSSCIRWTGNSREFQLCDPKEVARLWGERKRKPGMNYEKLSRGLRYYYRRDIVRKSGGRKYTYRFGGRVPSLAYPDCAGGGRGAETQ
Summary of the method: as §1

ELF3 = biological target: T10, ELF3 (Homo sapiens, UniProt P78545 1-371); conditions: protein: recombinant; tags: N-terminal GST; dsDNA, one strand shown
T10 sequence: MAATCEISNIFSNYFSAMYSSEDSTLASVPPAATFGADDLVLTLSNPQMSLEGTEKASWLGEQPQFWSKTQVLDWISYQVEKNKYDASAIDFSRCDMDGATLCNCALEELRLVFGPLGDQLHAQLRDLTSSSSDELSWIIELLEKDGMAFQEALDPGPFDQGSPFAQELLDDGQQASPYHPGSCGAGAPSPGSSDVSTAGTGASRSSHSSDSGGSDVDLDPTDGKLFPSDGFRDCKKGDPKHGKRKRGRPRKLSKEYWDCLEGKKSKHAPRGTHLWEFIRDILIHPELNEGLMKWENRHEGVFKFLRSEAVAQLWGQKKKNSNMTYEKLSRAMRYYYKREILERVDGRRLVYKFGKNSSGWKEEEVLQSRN
Summary of the method: as §1

CRX = CRX (Homo sapiens, UniProt O43186 1-299); conditions: protein: recombinant; tags: N-terminal GST; dsDNA, one strand shown
Summary of the method: as §1

ETV1 = ETV1 (Homo sapiens, UniProt P50549 1-477); conditions: protein: recombinant; tags: N-terminal GST; dsDNA, one strand shown
Summary of the method: as §1

Chain of ELF4 (Q99607 whole entry): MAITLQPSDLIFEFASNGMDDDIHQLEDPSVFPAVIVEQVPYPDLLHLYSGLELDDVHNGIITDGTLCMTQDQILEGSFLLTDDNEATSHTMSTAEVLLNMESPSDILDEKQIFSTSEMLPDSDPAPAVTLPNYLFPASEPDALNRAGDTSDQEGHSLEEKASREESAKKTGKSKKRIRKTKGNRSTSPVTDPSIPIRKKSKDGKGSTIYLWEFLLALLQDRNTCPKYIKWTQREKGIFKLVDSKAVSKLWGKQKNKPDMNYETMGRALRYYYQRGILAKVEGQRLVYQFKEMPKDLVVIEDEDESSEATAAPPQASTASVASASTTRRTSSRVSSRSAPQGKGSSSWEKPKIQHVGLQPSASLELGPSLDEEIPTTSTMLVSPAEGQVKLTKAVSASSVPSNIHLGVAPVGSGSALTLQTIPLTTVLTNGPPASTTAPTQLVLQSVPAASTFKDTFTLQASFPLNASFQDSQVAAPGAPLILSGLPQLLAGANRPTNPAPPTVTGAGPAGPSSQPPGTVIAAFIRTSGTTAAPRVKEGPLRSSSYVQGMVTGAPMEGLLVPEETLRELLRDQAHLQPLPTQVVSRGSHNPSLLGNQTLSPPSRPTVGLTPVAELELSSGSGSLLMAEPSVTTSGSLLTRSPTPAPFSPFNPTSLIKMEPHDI
Chain of SPIB (Q01892 whole entry): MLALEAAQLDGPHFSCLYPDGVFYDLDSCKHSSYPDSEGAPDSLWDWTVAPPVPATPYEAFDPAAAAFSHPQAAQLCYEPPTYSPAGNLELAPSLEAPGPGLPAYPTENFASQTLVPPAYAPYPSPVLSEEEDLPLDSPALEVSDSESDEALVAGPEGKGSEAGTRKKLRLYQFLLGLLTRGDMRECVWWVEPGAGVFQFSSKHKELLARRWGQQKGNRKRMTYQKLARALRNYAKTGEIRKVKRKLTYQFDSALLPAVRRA
Chain of HSF1 (Q00613 whole entry): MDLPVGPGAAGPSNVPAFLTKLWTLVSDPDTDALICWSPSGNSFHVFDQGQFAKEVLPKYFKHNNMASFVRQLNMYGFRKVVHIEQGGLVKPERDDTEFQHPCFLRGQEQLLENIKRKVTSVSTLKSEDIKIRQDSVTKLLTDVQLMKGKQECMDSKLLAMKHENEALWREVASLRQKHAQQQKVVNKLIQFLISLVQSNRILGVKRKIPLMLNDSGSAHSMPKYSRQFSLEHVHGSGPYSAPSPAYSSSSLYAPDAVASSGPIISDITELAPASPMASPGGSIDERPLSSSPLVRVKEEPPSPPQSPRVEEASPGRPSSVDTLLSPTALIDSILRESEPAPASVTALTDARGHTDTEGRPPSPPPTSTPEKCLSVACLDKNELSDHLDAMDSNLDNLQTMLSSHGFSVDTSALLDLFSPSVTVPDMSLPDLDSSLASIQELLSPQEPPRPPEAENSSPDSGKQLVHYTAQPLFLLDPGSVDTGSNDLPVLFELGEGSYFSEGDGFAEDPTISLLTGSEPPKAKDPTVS
Chain of CRX (O43186 whole entry): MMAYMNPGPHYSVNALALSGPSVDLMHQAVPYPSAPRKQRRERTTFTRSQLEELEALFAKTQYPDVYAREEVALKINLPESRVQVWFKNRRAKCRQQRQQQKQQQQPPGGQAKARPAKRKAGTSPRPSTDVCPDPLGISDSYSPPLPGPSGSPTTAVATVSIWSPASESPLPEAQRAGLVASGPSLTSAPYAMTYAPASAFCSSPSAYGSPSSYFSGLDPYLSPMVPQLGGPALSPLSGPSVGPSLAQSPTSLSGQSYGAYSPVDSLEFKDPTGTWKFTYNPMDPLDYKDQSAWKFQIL
Chain of ETV5 (P41161 whole entry): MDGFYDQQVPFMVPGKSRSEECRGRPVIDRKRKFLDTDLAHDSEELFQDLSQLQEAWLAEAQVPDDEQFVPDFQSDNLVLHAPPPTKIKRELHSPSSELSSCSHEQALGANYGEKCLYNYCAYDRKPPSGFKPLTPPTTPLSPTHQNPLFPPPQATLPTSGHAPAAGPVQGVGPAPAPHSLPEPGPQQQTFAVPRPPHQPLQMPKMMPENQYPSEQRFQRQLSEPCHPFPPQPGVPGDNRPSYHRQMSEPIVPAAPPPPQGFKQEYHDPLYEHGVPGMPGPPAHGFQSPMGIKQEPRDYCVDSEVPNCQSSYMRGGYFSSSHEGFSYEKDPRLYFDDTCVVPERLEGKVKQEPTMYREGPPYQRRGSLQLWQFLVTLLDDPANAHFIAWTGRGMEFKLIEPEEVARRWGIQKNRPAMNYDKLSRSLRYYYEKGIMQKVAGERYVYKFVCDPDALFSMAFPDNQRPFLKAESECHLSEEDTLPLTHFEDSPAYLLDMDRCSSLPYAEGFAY
Chain of ETV1 (P50549 whole entry): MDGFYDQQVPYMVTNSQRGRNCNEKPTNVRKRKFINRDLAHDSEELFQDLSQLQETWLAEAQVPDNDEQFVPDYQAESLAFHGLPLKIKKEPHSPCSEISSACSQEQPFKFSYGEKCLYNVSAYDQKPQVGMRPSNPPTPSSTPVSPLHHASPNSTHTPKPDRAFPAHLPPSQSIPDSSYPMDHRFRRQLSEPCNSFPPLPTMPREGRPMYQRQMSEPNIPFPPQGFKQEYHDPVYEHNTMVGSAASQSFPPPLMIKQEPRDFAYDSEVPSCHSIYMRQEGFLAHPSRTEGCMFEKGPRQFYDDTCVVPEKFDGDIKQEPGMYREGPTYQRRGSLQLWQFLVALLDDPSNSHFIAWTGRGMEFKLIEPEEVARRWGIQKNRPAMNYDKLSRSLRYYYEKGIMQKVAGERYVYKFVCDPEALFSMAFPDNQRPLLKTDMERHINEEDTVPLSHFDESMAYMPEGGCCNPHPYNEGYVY
Chain of ELF1 (P32519 whole entry): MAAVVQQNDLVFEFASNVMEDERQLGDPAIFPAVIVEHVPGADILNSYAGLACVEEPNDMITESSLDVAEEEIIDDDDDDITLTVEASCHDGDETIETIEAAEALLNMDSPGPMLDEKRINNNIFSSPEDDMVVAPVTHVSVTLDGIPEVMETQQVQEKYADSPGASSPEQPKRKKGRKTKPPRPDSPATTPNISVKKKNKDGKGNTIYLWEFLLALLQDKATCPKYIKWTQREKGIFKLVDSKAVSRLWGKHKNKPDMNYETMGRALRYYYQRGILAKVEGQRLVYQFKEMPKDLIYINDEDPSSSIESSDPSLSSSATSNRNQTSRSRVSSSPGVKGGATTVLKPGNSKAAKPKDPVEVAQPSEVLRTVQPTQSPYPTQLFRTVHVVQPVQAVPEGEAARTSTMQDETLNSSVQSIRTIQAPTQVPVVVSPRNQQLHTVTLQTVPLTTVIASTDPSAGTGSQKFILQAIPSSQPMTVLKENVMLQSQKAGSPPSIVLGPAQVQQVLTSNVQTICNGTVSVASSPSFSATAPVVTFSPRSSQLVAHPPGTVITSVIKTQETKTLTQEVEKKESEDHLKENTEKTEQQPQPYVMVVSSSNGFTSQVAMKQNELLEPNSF

Sequence: GCTTAG
- binding signal (FLI1): 1.14 fold enrichment (6-mer frequency, TF over GST control)
- binding signal (ELK1): 1.06 fold enrichment (6-mer frequency, TF over GST control)
- binding signal (GABPA): 1.19 fold enrichment (6-mer frequency, TF over GST control)
- binding signal (ERG): 1.18 fold enrichment (6-mer frequency, TF over GST control)
- binding signal (ELF1): 1.15 fold enrichment (6-mer frequency, TF over GST control)
- binding signal (EHF): 1.11 fold enrichment (6-mer frequency, TF over GST control)
- binding signal (SPI1): 1.1 fold enrichment (6-mer frequency, TF over GST control)
- binding signal (SPIB): 1.09 fold enrichment (6-mer frequency, TF over GST control)
- binding signal (FEV): 1.08 fold enrichment (6-mer frequency, TF over GST control)
- binding signal (ETV5): 1.13 fold enrichment (6-mer frequency, TF over GST control)
- binding signal (HSF1): 1.78 fold enrichment (6-mer frequency, TF over GST control)
- binding signal (SPIC): 1.12 fold enrichment (6-mer frequency, TF over GST control)
- binding signal (ELF4): 1.1 fold enrichment (6-mer frequency, TF over GST control)
- binding signal (ELK4): 1.17 fold enrichment (6-mer frequency, TF over GST control)
- binding signal (ETV2): 1.08 fold enrichment (6-mer frequency, TF over GST control)
- binding signal (ELF3): 1.09 fold enrichment (6-mer frequency, TF over GST control)
- binding signal (CRX): 2.49 fold enrichment (6-mer frequency, TF over GST control)
- binding signal (ETV1): 1.27 fold enrichment (6-mer frequency, TF over GST control)
